The record followed here is PubChem BioAssay.

Assay [1] relates to Human papillomavirus type 1a protein E7 (residues 44-93). The assay can be described thus: small molecules binding HPV E7 44-93 – biochemical, small-molecule microarray, residues 44-93, 635 nm fluorescence, primary screen (AID 1108).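 Note: E7 fragment applied at 1 µg/mL in TBST for 1 h at 4 C; score combines spot fluorescence with its signal to noise ratio.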 The note with it: fluorescence 635 nm, higher = more signal.
The nature of assay [2]: hepatitis C replication reporter changes, two-sided – Huh7 cells, luciferase reporter, HCV replication inhibitor project, primary screen (AID 1109).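 Note: huh7 hepatoma cells harbouring a luciferase neomycin HCV replicon reporter; luciferase luminescence as measure of HCV replicon replication; test concentration not given here.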 The note with it: Huh7 HCV replicon luciferase reporter, 48 h; higher = more signal.
The target of assay [3] is Left-right determination factor 2 (Homo sapiens) (UniProt O00292). Description: small molecules binding LEFTY2 protein – biochemical, small-molecule microarray, 635 nm fluorescence scan, primary screen (AID 1110). The note with it: higher = more signal.
Sequence of Left-right determination factor 2 (Homo sapiens) (O00292 whole entry, looked up): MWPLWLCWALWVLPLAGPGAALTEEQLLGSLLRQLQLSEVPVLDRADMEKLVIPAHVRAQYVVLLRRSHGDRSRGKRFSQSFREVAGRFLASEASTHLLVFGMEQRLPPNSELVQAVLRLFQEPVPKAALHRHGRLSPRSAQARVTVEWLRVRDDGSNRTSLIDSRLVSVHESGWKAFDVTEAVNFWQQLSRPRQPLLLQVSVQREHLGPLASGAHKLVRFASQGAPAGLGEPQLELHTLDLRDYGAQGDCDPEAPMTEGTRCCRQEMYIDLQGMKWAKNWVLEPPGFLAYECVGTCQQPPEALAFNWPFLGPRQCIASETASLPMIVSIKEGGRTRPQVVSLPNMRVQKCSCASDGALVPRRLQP
For assay [4], the target named is Calmodulin-1 (Homo sapiens) (UniProt P0DP23). The assay can be described thus: small molecules binding calmodulin-1 with EGTA – biochemical, small-molecule microarray, Cy5-labelled CALM1, profiling panel (AID 1111).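 Note: labelled calmodulin applied in Tris saline Tween buffer holding calcium plus EGTA and DTT.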 The note with it: Cy5-CALM1 binding fluorescence, higher = more signal.
The target is the same in assay [5]. Description: small molecules binding Ca-loaded calmodulin-1 – biochemical, small-molecule microarray, Cy5-labelled CALM1, plus calcium, artefact control for SMM control-protein annotation, profiling panel (AID 1112).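 Note: score merges spot fluorescence with signal to noise from triplicate slides.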 The note with it: Cy5-CALM1 binding fluorescence, higher = more signal.
A short description of assay [6]: probe aWnt5a binding to arrayed compounds – biochemical, biotinylated probe, 635/667 nm fluorescence, primary screen (AID 1113).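 Note: score merges 667 nm fluorescence intensity with signal-to-noise per printed feature.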 As to conditions: small-molecule microarray, higher = more signal.
A short description of assay [7]: probe aShh binding to arrayed compounds – biochemical, biotinylated probe, 635/667 nm fluorescence, primary screen (AID 1114).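 Note: probe is biotin-labelled aShh protein from a stem cell growth factor screen; measures binding of labelled protein to compounds printed on the slide; score merges feature fluorescence at 667 nm with signal-to-noise.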 The note with it: small-molecule microarray, higher = more signal.
Assay [8] in a line: probe aNog binding to arrayed compounds – biochemical, biotinylated probe, 635/667 nm fluorescence, primary screen (AID 1115).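 Note: probe is biotinylated aNog protein used at 0.15 µg/mL for 1 h at 4 C; z-score combines 667 nm fluorescence of each spot with its signal to noise.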 As to conditions: small-molecule microarray, higher = more signal.
Assay [9] concerns the target Torsin-1A-interacting protein 1 (Homo sapiens) (UniProt Q5JTV8). Description: compound microarray binding of lysate hLAP1 – cell lysate, small-molecule microarray, COS7 lysate, 635/667 nm fluorescence, primary screen (AID 1116). The note with it: 635 nm fluorescence, higher = more signal.
In assay [10] the target is Alpha-bungarotoxin (Bungarus multicinctus) (UniProt P60615). The assay can be described thus: compounds binding labelled alpha-BTX control protein – biochemical, small-molecule microarray, Alexa647 label, 635/667 nm fluorescence, artefact control for SMM control protein annotation, profiling panel (AID 1117). The note with it: alpha-BTX-A647 binding fluorescence, higher = more signal.
Sequence of Alpha-bungarotoxin (Bungarus multicinctus) (P60615 whole entry, looked up): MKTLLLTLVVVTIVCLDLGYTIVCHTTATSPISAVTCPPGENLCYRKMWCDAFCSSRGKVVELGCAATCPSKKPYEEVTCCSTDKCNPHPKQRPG

Structures are written as SMILES.

Sequence of Torsin-1A-interacting protein 1 (Homo sapiens) (Q5JTV8 whole entry, looked up): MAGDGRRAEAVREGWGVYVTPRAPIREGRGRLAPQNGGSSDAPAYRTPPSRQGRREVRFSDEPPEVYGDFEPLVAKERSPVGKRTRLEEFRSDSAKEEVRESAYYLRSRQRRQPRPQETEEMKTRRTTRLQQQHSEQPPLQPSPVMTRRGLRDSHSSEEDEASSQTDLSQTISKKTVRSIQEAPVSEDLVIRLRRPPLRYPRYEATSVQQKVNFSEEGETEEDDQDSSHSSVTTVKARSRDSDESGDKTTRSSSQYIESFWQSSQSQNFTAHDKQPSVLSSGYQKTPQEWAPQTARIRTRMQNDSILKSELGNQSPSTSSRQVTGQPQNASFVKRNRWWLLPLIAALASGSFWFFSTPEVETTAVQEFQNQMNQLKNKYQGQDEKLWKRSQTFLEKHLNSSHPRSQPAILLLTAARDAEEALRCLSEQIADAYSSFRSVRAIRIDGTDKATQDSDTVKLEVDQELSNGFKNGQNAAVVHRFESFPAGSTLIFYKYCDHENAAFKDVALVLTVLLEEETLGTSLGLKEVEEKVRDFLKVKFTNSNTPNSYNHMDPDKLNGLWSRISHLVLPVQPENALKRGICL

For `COC(=O)[C@@]1(CCS(=O)(=O)c2ccccc2)N=C(c2ccc(OCCCO)cc2)O[C@H]1c1ccccc1CN=[N+]=[N-]`, the composite z-score in [1] is 0.797; in assay [3], -0.343; in [4] it was 1.72; in assay [5], 0.373; in [6], -0.0539; in assay [7], 0.0469. Moreover, the composite z-score amounted to 0.647 in assay [8], 1.13 in assay [9] and 0.829 in [10]. The compound also registered a z-score in [2] of -2.38.
Consider `CCCC[C@@H]1C[C@H]1[C@@H](NC(=O)c1ccco1)c1ccc(-c2ccccc2)cc1`, for which the composite z-score was 0.114 in [1]; 0.0023 in assay [3]; -0.179 in assay [4]; 0.0765 in [5]; 0.0916 in assay [6]; 0.104 in assay [7]. Also, the composite z-score in assay [8] is 0.376; in [9], 0.425; in assay [10] it was 0.0932. Besides, in [2], the z-score is -0.971.
Turning to `COC(=O)[C@@]1(Cc2ccc(F)cc2)[C@H]2c3cc(C(=O)N4CCCC4)n(CCCNc4ncc(C(F)(F)F)cc4Cl)c3C[C@H]2CN1C(=O)c1ccccc1`, the composite z-score is 1.39 in assay [1]; -0.386 in [3]; 1.59 in assay [4]; 0.868 in assay [5]; -0.0107 in [6]; 0.831 in assay [7]. In addition, the composite z-score stood at 1.37 in assay [8], 0.679 in assay [9] and 0.493 in [10]. In assay [2], this compound gave a z-score of -1.48.
Consider `CC(C)(C)OC(=O)CC[C@]1(C(=O)N2CCOCC2)N=C(c2ccc(OCCCO)cc2)O[C@H]1c1ccccc1N=[N+]=[N-]`, for which the composite z-score in assay [1] is 1.05; in [3], 0.119; in assay [4], 0.981; in assay [5], 0.0644; in assay [6], -0.0125; in assay [7], 0.308. Further, the composite z-score in assay [8] was 1.37; in [9], 2.43; in assay [10] it was 1.23. Further, the z-score in assay [2] is 2.2.
For the compound `C[N+](C)(C)CCCC[C@@H]1NC(=O)[C@H]2C[C@@H](C(=O)NCCCCCCNC(=O)CS)[C@@H](c3cccc(OCCO)c3)N2C1=O`, the composite z-score is -1.51 in assay [1]; -1.55 in assay [3]; -0.149 in assay [4]; 0.105 in assay [5]; -0.202 in [6]; -0.17 in assay [7]. The composite z-score is -0.175 in [8], -0.933 in assay [9] and -1.06 in assay [10]. The compound further came in with a z-score in assay [2] of -0.242.
Consider `C=C(COC)/C(=C/C[C@H](OC(C)=O)c1ccc(CO)o1)c1cc(C(=O)OC)ccc1OC`, for which the composite z-score in [1] is 0.487; in assay [3], -0.151; in [4], -0.0624; in assay [5], 0.204; in assay [6] it was -0.0107; in assay [7], -0.105. The composite z-score is -0.0489 in assay [8], 0.0742 in assay [9] and -0.136 in assay [10]. In [2], the z-score was -0.246.
Turning to `CCCCCCc1nc(-c2cc(C)c(OC)c(C)c2)cc2c1[Si](C(C)C)(C(C)C)OC2`, the composite z-score in assay [1] is 0.0047; in [3] it was -0.21; in assay [4], -0.268; in assay [5] it was -0.256; in [6], -0.124; in [7] it was -0.273. Further, the composite z-score was -0.244 in assay [8], -0.359 in assay [9] and 0.19 in [10]. In [2], this compound returned a z-score of 0.777.
Regarding `NCCCCCCNC(=O)[C@@H]1C[C@@H]2C(=O)NCC(=O)N2[C@@H]1c1ccc(O)cc1`, the composite z-score in assay [1] is 1.29; in [3], 1.14; in assay [4] it was 0.584; in assay [5], -0.0301; in assay [6], -0.142; in [7], 0.0469. Besides, the composite z-score in [8] was -0.566; in assay [9], 0.715; in assay [10], 1.41. For the same compound, in assay [2], the z-score amounted to 0.279.
In the case of `COC(=O)[C@@]1(Cc2ccc(OC)cc2)[C@H]2c3cc(C(=O)N(C)C)n(CCc4ccccn4)c3C[C@H]2CN1C(=O)c1ccccc1`, the composite z-score in assay [1] is 0.263; in [3], -0.288; in [4] it was 0.993; in assay [5], 0.93; in assay [6], 0.675; in assay [7] it was 1.31. Also, the composite z-score in [8] is 0.854; in [9] it was 1.01; in [10], 0.248. Besides, in assay [2], the z-score is -0.845.
With `C=CCOC(=O)[C@H]1[C@@H]2C(=O)O[C@@H](c3ccccc3)[C@@H](c3ccccc3)N2[C@@H](c2ccc(OCCOC(=O)[C@H]3C[C@H]4C(=O)N[C@@H](CCCCN(C)C)C(=O)N4[C@H]3c3ccc(O)cc3)cc2)[C@]12C(=O)Nc1ccc(I)cc12`, the composite z-score was 1.4 in assay [1]; 1.21 in [3]; 0.536 in assay [4]; -0.62 in assay [5]; 0.114 in assay [6]; 0.275 in [7]. The composite z-score in [8] amounted to 1.14; in assay [9], 1.64; in assay [10], 0.864. Further, in assay [2], the z-score was -0.151.
Consider `NC(=O)NCC#Cc1ccc2c(c1)[C@]1(C(=O)N2)[C@H](C(=O)Nc2nc3ccccc3s2)[C@H]2C(=O)O[C@H](c3ccccc3)[C@H](c3ccccc3)N2[C@@H]1c1ccccc1OCCO`, for which the composite z-score is 1.4 in assay [1]; 0.235 in assay [3]; 1.23 in assay [4]; 0.579 in [5]; 0.312 in [6]; -0.0773 in assay [7]. In addition, the composite z-score in assay [8] is 2.12; in [9] it was -0.638; in assay [10], 2.74. The same compound gave a z-score in assay [2] of -1.33.
Turning to `C=CCOC(=O)[C@H]1[C@@H]2C(=O)O[C@@H](c3ccccc3)[C@@H](c3ccccc3)N2[C@@H](c2ccc(OCCOC(=O)[C@H]3C[C@H]4C(=O)N[C@@H](CCCC[N+](C)(C)C)C(=O)N4[C@H]3c3ccc(O)cc3)cc2)[C@]12C(=O)Nc1ccc(I)cc12`, the composite z-score was 0.756 in [1]; 0.853 in [3]; -0.421 in assay [4]; -0.0782 in [5]; 0.0549 in assay [6]; 1.11 in [7]. Further, the values for the composite z-score in assay [8], in assay [9] and in assay [10] were 1.86, 0.218 and 0.659, respectively. This compound also registered a z-score in assay [2] of -0.537.
